About 79,000 compounds went through this panel and 15% of them were active in at least one assay; those are over-represented in the sample as a whole. Activity calls are given as the source filed them. No stated cut-off is given here; in the data, active means growth inhibition above about 70%; inactive means the rest.
Columns and labels:
[1] = NCI Yeast Anticancer Drug Screen. Data for the rad52 strain (AID 147);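 further: 0% = growth of vehicle-treated control cultures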; conditions: S. cerevisiae rad52 mutant growth inhibition, active compounds read high
Method in brief: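 Here a repair-compromised yeast strain receives each compound; its growth is then quantified and normalised to vehicle-only controls.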

[2] = NCI Yeast Anticancer Drug Screen. Data for the wt1 strain (AID 149);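 further: 0% = growth of vehicle-treated wt1 cultures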; conditions: S. cerevisiae wt1 strain (SPY 50644) growth inhibition, active compounds read high
Method in brief: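 The wt1 strain was treated with compounds, and growth was compared with vehicle-treated cultures to give inhibition.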

[3] = NCI Yeast Anticancer Drug Screen. Data for the rad50EPP+ strain (AID 151);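 further: 0% = growth of vehicle-treated control cultures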; conditions: S. cerevisiae rad50 mutant strain, active compounds read high
Method in brief: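 Read-out is yeast growth inhibition relative to vehicle; cells used were the rad50EPP+ strain.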

[4] = NCI Yeast Anticancer Drug Screen. Data for the mgt1 strain (AID 153); conditions: S. cerevisiae mgt1 mutant growth inhibition, active compounds read high
Method in brief: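 Measured: inhibition of mgt1 yeast growth by compound, normalized to vehicle-treated cultures.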

[5] = NCI Yeast Anticancer Drug Screen. Data for the rad50 strain (AID 155);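 further: 0% = growth of vehicle-only cultures of the same strain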; conditions: S. cerevisiae rad50 strain growth inhibition, active compounds read high
Method in brief: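 Cells are treated with compound, grown, and their growth is then scored against vehicle-only cultures of the same repair-deficient yeast strain.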

[6] = NCI Yeast Anticancer Drug Screen. Data for the mec2-1 strain (AID 157); conditions: S. cerevisiae mec2-1 strain, active compounds read high
Method in brief: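 Using mec2-1 yeast: add compound, measure growth, express inhibition versus vehicle-treated cultures.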

[7] = NCI Yeast Anticancer Drug Screen. Data for the rad14 strain (AID 159);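 further: 0% = growth of vehicle-treated control cultures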; conditions: S. cerevisiae rad14 strain growth inhibition, active compounds read high
Method in brief: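 Readout: yeast growth inhibition, referenced to vehicle-only cultures. Strain bears a defined alteration in DNA damage repair.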

[8] = NCI Yeast Anticancer Drug Screen. Data for the sgs1 mgt1 strain (AID 161);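 further: 0% = growth of cultures given vehicle only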; conditions: S. cerevisiae sgs1 mgt1 strain, active compounds read high
Method in brief: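 Yeast cells carrying a defined DNA-repair defect were exposed to test compounds. Growth inhibition was measured relative to vehicle-treated controls.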

[9] = NCI Yeast Anticancer Drug Screen. Data for the cln2 rad14 strain (AID 165);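 further: 0% = growth equal to vehicle treated cultures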; conditions: S. cerevisiae cln2 rad14 strain, active compounds read high
Method in brief: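 Yeast strain cln2 rad14, bearing defects in cell cycle control and DNA repair, serves as the test system; values reflect growth inhibition compared with vehicle.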

[10] = NCI Yeast Anticancer Drug Screen. Data for the bub3 strain (AID 167); conditions: S. cerevisiae bub3 mutant strain, active compounds read high
Method in brief: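 Part of a panel of yeast mutants defective in DNA damage repair or cell cycle regulation. Each strain is grown with compound, and inhibition is calculated relative to solvent-treated cultures.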

[11] = NCI Yeast Anticancer Drug Screen. Data for the wt2 strain (AID 169);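 further: 0% = growth of vehicle-treated yeast cultures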; conditions: S. cerevisiae wt2 strain growth inhibition, active compounds read high
Method in brief: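 Treated yeast vs. vehicle-treated yeast: growth inhibition determined.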

[12] = NCI Yeast Anticancer Drug Screen. Data for the mlh1 strain (AID 171);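 further: 0% = growth of vehicle-treated control cultures of the same strain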; conditions: S. cerevisiae mlh1 strain growth inhibition, active compounds read high
Method in brief: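 A yeast strain with a defined genetic lesion serves as the test organism. Cultures receive compound or vehicle, and growth is measured.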

[13] = NCI Yeast Anticancer Drug Screen. Data for the sgs1 strain (AID 173);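 further: 0% = growth of vehicle-only control cultures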; conditions: S. cerevisiae sgs1 mutant, active compounds read high
Method in brief: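 A genetically defined yeast mutant is incubated with the test compound, and its growth is compared to that of the same strain given vehicle.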

[14] = NCI Yeast Anticancer Drug Screen. Data for the mlh1 rad18 strain (AID 175); conditions: S. cerevisiae mlh1 rad18 strain growth inhibition, active compounds read high
Method in brief: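 Steps: expose repair-defective yeast to compound; measure growth; express inhibition against vehicle-treated controls.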

[15] = NCI Yeast Anticancer Drug Screen. Data for the rad18 strain (AID 177); conditions: S. cerevisiae rad18 mutant growth inhibition, active compounds read high
Method in brief: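 Measured value is growth inhibition of a yeast strain bearing a DNA repair alteration, referenced to vehicle-treated cells.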

[16] = at 5.0 µM (retest, dose inferred, filed as 0.5)
[17] = at 50.0 µM (retest, dose inferred, filed as 5.0)

Measured: growth inhibition

CCC1(O)C(=O)OCc2c1cc1n(c2=O)Cc2cc3ccccc3nc2-1 (stereo unspecified)
inactive: [2]; at 1.2 µM -3% | [2]; at 3.7 µM 28% | [2]; at 11.0 µM 15% | [2]; at 33.0 µM 5% | [2]; at 100.0 µM 13% | [3]; at 1.2 µM 29% | [3]; at 3.7 µM 54% | [4]; at 1.2 µM -11% | [4]; at 3.7 µM -3% | [4]; at 11.0 µM -4% | [4]; at 33.0 µM -3% | [4]; at 100.0 µM 10% | [6]; at 1.2 µM -9% | [6]; at 3.7 µM -2% | [6]; [16] 21% | [6]; at 11.0 µM 23% | [6]; at 33.0 µM 36% | [7]; at 1.2 µM -4% | [7]; at 3.7 µM 7% | [7]; at 11.0 µM 5% | [7]; at 33.0 µM 12% | [7]; at 100.0 µM 24% | [8]; [16] 23% | [8]; [17] 56% | [8]; at 50.0 µM 47.5% | [9]; [16] 6% | [9]; [17] 27% | [9]; at 50.0 µM 19.3% | [10]; at 1.2 µM -14% | [10]; at 3.7 µM 9% | [10]; [16] 12% | [10]; at 11.0 µM -3% | [10]; at 33.0 µM 1% | [10]; [17] 27% | [10]; at 50.0 µM -24.9% | [10]; at 100.0 µM 10% | [11]; at 1.2 µM 6% | [11]; at 3.7 µM 4% | [11]; at 11.0 µM -1% | [11]; at 33.0 µM 1% | [11]; at 100.0 µM 10% | [12]; at 1.2 µM -5% | [12]; at 3.7 µM 13% | [12]; at 11.0 µM 15% | [12]; at 33.0 µM 2% | [12]; at 100.0 µM 15% | [13]; at 1.2 µM 1% | [13]; at 3.7 µM 15% | [13]; at 11.0 µM 23% | [13]; at 33.0 µM 35% | [13]; at 100.0 µM 48% | [14]; [16] 36% | [14]; at 50.0 µM -27.3% | [15]; at 1.2 µM -6% | [15]; at 3.7 µM 15% | [15]; at 11.0 µM 21% | [15]; at 33.0 µM 4% | [15]; at 100.0 µM 7%
active: [1]; at 1.2 µM 73% | [1]; at 3.7 µM 92% | [1]; at 11.0 µM 95% | [1]; at 33.0 µM 94% | [1]; at 100.0 µM 95% | [3]; at 11.0 µM 70% | [3]; at 33.0 µM 75% | [3]; at 100.0 µM 86% | [5]; at 1.2 µM 74% | [5]; at 3.7 µM 91% | [5]; [16] 94% | [5]; at 11.0 µM 95% | [5]; at 33.0 µM 94% | [5]; [17] 96% | [5]; at 50.0 µM 86.2% | [5]; at 100.0 µM 94% | [6]; [17] 89% | [6]; at 50.0 µM 77.2% | [6]; at 100.0 µM 82% | [14]; [17] 70%

O=P(CCCCP(=O)(c1ccccc1)c1ccccc1)(c1ccccc1)c1ccccc1.[Cl][Sn]([Cl])([c]1ccccc1)[c]1ccccc1
inactive: [1]; at 1.2 µM -4% | [1]; at 3.7 µM 26% | [2]; at 1.2 µM -6% | [2]; at 3.7 µM 3% | [2]; at 11.0 µM 26% | [3]; at 1.2 µM 8% | [3]; at 3.7 µM -1% | [3]; at 11.0 µM 2% | [3]; at 33.0 µM 14% | [3]; at 100.0 µM 15% | [4]; at 1.2 µM 13% | [4]; at 3.7 µM 24% | [5]; at 1.2 µM 26% | [5]; at 3.7 µM 24% | [5]; [16] 66% | [6]; at 1.2 µM 11% | [6]; at 3.7 µM 22% | [6]; [16] 48% | [7]; at 1.2 µM 4% | [7]; at 3.7 µM 16% | [9]; [16] 15% | [10]; at 1.2 µM 7% | [10]; at 3.7 µM -3% | [10]; [16] 67% | [10]; at 11.0 µM 50% | [12]; at 1.2 µM 3% | [12]; at 3.7 µM 9% | [13]; at 1.2 µM 0% | [13]; at 3.7 µM 15% | [13]; at 11.0 µM 68% | [15]; at 1.2 µM 3% | [15]; at 3.7 µM 16%
active: [1]; at 11.0 µM 74% | [1]; at 33.0 µM 96% | [1]; at 100.0 µM 97% | [2]; at 33.0 µM 93% | [2]; at 100.0 µM 96% | [4]; at 11.0 µM 74% | [4]; at 33.0 µM 96% | [4]; at 100.0 µM 97% | [5]; at 11.0 µM 82% | [5]; at 33.0 µM 97% | [5]; [17] 98% | [5]; at 50.0 µM 85.7% | [5]; at 100.0 µM 97% | [6]; at 11.0 µM 70% | [6]; at 33.0 µM 95% | [6]; [17] 98% | [6]; at 50.0 µM 87.8% | [6]; at 100.0 µM 96% | [7]; at 11.0 µM 78% | [7]; at 33.0 µM 94% | [7]; at 100.0 µM 96% | [8]; [16] 83% | [8]; [17] 98% | [8]; at 50.0 µM 87.3% | [9]; [17] 97% | [9]; at 50.0 µM 81.8% | [10]; at 33.0 µM 93% | [10]; [17] 98% | [10]; at 50.0 µM 87.5% | [10]; at 100.0 µM 96% | [12]; at 11.0 µM 80% | [12]; at 33.0 µM 96% | [12]; at 100.0 µM 97% | [13]; at 33.0 µM 96% | [13]; at 100.0 µM 97% | [14]; [16] 84% | [14]; [17] 96% | [14]; at 50.0 µM 89.5% | [15]; at 11.0 µM 82% | [15]; at 33.0 µM 95% | [15]; at 100.0 µM 96%

Reference: PubChem BioAssay (NCI)
